According to the supplement of paper PMC11732987, “Enantioselective OTUD7B fragment discovery through chemoproteomics screening and high-throughput optimisation” (Communications Chemistry, 2025):

Experiments:
Assay in all cases: log2 ratio of Biotin-Ahx-Ub-VS probe labelling (fragment/DMSO); higher = less target engagement (more negative = stronger competition), active = hit call of the paper (q ≤ 0.05, log2 ratio ≤ -1)
Settings in all cases: compound concentration: 200 uM; treatment time: 3 h
USP19 = molecular target: T1, USP19 (UniProt O94966)
T1 sequence (whole entry): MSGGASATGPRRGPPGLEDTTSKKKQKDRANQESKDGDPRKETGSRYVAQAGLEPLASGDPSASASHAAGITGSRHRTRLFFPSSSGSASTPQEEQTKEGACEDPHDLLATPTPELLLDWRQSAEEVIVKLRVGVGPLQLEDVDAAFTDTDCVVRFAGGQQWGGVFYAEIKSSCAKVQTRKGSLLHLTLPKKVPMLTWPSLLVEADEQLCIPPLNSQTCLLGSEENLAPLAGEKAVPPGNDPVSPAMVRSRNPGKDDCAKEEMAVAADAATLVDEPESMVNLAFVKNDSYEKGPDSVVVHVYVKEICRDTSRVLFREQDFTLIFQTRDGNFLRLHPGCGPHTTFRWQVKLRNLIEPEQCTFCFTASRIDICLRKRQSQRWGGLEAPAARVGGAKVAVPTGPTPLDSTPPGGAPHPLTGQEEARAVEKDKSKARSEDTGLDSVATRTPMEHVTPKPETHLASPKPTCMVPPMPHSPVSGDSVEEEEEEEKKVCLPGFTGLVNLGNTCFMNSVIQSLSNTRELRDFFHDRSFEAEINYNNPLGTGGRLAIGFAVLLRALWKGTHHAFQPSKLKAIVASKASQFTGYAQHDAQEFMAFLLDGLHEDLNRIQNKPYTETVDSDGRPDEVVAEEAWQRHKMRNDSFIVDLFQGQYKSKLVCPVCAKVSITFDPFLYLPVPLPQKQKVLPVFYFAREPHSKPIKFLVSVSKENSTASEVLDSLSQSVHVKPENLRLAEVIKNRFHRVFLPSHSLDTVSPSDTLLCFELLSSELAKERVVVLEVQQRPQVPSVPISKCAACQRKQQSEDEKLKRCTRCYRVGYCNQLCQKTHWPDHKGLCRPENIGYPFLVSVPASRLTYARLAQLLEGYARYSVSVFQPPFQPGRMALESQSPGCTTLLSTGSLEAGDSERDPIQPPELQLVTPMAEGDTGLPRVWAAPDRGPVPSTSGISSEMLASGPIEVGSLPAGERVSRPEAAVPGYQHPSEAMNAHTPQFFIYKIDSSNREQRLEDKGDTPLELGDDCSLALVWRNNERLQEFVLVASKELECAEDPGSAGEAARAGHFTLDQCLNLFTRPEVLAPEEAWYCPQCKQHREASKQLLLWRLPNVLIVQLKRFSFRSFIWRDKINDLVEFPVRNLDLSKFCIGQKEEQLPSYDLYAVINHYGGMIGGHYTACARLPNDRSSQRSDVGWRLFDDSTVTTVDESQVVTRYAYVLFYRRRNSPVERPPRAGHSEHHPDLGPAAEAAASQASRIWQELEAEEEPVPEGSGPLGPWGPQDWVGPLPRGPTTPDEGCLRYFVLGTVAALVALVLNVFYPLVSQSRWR
How it was run: (§1)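 Labelling with Biotin-Ahx-Ub-VS (0.5 µM final, 1 h) followed a 3 h triplicate treatment of HEK293T lysate (495 µg per sample, Tris/CHAPS/IGEPAL buffer with protease inhibitors) with fragment at 200 µM or vehicle. Labelled DUBs were NeutrAvidin-enriched, digested with LysC and trypsin, and run by diaPASEF LC-MS/MS. The values, average log2 fragment/vehicle ratios by unpaired t-test, come from global-median-normalised Spectronaut label-free quantities. Proteins with ≥2 unique peptides were used.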

USP22 = molecular target: T2, USP22 (UniProt Q9UPT9)
T2 sequence (whole entry): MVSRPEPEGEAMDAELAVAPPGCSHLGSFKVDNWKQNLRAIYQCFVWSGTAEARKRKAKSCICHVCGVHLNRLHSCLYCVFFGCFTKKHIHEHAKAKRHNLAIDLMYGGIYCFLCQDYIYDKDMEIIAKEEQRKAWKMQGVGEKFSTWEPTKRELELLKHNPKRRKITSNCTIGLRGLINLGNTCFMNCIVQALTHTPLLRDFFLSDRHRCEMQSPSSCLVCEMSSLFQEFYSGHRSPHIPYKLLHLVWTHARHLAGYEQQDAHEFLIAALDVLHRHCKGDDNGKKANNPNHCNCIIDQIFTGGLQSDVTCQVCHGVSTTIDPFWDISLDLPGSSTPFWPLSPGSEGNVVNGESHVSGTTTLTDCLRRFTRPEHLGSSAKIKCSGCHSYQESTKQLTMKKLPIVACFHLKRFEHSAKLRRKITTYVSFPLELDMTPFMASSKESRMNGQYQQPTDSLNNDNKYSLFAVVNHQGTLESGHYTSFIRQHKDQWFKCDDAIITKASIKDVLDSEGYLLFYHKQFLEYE
How it was run: as §1

USP24 = USP24 (UniProt Q9UPU5)
USP24, sequence (Q9UPU5 whole entry): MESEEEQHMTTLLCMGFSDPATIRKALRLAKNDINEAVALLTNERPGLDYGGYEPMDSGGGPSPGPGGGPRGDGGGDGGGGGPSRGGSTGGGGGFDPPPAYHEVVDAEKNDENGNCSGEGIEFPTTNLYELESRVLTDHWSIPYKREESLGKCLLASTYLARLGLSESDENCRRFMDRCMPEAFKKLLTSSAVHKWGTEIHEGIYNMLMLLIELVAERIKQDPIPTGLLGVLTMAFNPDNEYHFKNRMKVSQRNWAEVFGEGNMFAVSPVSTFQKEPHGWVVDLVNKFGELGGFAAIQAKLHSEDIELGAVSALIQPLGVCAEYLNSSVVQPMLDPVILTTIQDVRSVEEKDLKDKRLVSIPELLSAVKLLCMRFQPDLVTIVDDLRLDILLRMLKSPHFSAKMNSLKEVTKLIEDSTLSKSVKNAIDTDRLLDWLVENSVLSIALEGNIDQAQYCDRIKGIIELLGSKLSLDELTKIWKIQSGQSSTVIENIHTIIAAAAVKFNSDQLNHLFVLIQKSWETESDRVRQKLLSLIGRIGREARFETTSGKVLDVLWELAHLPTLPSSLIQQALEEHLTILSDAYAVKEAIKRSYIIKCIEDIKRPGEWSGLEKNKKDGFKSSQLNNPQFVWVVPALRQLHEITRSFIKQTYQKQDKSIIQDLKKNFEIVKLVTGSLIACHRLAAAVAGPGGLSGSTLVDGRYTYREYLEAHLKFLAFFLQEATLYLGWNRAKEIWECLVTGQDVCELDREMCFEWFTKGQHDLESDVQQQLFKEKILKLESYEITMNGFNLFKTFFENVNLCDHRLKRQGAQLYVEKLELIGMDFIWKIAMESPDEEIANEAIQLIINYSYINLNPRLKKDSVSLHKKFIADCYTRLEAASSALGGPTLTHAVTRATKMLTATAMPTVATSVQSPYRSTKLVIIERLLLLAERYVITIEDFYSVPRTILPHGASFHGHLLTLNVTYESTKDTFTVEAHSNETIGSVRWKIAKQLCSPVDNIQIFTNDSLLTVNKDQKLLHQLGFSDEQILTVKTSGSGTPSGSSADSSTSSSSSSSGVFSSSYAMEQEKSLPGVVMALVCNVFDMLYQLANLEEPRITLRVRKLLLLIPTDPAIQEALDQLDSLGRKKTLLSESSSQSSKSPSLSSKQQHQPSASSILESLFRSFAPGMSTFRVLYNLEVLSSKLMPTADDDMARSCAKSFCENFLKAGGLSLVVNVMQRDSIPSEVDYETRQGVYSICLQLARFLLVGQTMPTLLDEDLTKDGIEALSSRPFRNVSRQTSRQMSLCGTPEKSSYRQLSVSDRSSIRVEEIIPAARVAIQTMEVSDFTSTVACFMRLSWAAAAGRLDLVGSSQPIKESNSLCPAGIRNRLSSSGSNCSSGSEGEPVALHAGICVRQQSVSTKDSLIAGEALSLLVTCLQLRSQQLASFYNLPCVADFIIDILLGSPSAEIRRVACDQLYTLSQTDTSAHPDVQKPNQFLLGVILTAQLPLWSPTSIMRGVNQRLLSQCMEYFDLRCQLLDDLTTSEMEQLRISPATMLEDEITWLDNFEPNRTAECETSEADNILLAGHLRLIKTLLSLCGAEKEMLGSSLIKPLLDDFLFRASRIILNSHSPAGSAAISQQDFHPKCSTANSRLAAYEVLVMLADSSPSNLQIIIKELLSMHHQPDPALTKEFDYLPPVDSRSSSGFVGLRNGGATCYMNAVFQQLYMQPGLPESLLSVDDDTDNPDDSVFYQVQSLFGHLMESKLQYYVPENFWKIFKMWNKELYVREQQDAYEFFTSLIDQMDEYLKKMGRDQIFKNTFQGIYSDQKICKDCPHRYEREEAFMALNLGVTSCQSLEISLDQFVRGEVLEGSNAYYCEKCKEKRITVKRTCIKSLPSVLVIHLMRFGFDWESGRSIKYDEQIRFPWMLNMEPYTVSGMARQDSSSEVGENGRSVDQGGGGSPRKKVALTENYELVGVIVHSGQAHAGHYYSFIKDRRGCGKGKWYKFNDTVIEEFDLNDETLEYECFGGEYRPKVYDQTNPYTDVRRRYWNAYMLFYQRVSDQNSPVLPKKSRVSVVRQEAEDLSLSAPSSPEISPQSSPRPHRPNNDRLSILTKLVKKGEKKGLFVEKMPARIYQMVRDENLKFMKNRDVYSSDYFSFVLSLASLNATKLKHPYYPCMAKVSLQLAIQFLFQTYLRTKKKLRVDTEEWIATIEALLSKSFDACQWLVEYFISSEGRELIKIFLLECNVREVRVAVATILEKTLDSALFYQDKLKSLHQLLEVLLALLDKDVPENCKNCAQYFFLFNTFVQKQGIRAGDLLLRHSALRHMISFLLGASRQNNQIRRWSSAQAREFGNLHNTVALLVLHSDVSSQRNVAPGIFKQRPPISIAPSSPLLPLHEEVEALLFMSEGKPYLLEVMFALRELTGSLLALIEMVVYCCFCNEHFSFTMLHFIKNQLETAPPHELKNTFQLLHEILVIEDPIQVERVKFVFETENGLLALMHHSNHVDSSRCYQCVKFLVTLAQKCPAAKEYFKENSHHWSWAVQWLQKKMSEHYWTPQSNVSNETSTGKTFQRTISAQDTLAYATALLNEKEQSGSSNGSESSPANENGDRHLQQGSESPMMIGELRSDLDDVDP
How it was run: as §1

USP25 = molecular target: T3, USP25 (UniProt Q9UHP3)
T3 sequence (whole entry): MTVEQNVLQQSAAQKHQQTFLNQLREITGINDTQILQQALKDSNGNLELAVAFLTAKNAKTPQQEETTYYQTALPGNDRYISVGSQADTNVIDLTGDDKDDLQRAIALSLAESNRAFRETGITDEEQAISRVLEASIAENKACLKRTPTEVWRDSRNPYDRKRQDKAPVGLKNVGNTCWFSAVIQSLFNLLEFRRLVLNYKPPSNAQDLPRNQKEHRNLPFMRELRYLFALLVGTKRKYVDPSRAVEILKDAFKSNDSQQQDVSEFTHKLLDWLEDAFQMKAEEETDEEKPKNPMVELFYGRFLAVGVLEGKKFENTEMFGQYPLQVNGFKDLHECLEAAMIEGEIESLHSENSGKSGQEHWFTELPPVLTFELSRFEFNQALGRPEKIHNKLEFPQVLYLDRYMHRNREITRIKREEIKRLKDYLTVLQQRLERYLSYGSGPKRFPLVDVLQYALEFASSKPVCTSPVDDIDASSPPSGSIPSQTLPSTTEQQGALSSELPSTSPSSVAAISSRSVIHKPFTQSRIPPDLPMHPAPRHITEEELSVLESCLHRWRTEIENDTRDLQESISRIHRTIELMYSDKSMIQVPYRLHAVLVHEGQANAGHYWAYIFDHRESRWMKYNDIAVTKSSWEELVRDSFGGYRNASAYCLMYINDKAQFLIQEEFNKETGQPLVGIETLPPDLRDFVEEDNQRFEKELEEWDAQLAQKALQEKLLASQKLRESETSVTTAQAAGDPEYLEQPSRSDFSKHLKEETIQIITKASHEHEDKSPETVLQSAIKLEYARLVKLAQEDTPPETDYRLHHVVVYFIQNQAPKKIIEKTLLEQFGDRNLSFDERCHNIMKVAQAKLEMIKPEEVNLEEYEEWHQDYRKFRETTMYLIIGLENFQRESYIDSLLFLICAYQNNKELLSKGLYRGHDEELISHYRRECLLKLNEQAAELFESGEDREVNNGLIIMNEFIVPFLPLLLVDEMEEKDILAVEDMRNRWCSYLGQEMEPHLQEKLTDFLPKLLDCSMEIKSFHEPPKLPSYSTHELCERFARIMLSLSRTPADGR
How it was run: as §1

USP28 = molecular target: T4, USP28 (UniProt Q96RU2)
T4 sequence (whole entry): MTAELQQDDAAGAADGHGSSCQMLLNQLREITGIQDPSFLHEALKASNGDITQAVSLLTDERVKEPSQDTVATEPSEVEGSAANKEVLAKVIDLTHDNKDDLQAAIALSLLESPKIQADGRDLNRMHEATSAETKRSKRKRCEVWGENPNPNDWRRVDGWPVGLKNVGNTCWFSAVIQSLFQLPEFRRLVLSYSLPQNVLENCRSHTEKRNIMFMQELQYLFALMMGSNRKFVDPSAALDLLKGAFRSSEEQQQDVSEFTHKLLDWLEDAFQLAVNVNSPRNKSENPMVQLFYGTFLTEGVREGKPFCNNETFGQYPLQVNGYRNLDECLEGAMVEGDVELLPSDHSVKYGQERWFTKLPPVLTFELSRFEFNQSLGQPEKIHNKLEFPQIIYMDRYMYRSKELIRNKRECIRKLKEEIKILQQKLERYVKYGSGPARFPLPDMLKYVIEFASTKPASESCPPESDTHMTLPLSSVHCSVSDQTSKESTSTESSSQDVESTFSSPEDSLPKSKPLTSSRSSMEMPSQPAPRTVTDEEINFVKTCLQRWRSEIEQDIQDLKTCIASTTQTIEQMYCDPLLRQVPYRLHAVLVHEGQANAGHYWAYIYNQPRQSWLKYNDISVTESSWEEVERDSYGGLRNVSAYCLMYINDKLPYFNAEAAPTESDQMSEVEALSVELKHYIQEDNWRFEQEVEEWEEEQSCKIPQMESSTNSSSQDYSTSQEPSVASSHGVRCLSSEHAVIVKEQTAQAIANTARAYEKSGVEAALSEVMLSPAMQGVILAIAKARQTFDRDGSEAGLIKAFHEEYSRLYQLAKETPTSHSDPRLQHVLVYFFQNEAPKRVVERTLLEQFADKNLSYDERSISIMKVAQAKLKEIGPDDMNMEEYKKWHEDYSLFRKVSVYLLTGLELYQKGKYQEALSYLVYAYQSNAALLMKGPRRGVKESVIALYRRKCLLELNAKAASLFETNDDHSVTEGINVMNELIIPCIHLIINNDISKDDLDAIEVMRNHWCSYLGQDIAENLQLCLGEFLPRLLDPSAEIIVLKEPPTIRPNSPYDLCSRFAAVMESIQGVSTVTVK
How it was run: as §1

Measured: log2 ratio of Biotin-Ahx-Ub-VS probe labelling

O=C(CCl)N[C@H]1CCS(=O)(=O)c2ccccc21
inactive: USP19 -0.274 | USP22 -0.119 | USP24 -0.386 | USP25 -0.264 | USP28 -0.582
